Records with an inconclusive call do not appear. A call without a number means that no potency is given here. Activity calls are given as the source filed them. Unless noted, calls come from the whole dose curve; as a rule, active = well fitted curve in the direction sought with a large enough effect in the repeat runs; inconclusive = weak or mixed curves; inactive = no such curve, though single readings can be large; an effect the other way counts as inactive or inconclusive.
Legend:
[1] = A CellTox Green Cytotoxicity Assay to monitor cytotoxicity in HepG2 cells - 0 hour (AID 1224882); note: nearly all actives have a fitted effect of over 35% in size
In short: (§1)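 Read-out is fluorescence of a cyanine dye excluded from live cells that stains DNA of dead HepG2 cells, with signal proportional to cytotoxicity. Plates were read at 0, 8, 16, 24, 32 and 40 h after compound addition.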

[2] = A CellTox Green Cytotoxicity Assay to monitor cytotoxicity in HEK293 cells - 8 hour (AID 1224884); note: nearly all actives have a fitted effect of over 35% in size
In short: (§2)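 Nonlytic real-time cytotoxicity: HEK293 + CellTox Green reagent plated, 5 h preincubation, pintool compound addition (23 nL in DMSO), 37 C for 40 h, fluorescence measured at successive time points.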

[3] = qHTS RealTime-Glo MT Cell Viability Assay in HEK293 cells - 24 hour (AID 1224886); note: potency is the fitted concentration of half-maximal effect; nearly all actives have a fitted effect of over 50% in size
In short: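 Nonlytic real-time viability readout: viable cells convert prosubstrate to NanoLuc substrate, giving luminescence proportional to live cell number. HEK293, 600 cells/well, compound added after 5 h, continuous culture at 37 C.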

[4] = qHTS RealTime-Glo MT Cell Viability Assay in HEK293 cells - 8 hour (AID 1224887); note: nearly all actives have a fitted effect of over 50% in size; note: potency is the fitted concentration of half-maximal effect
In short: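 Cells were seeded together with NanoLuc luciferase and a prosubstrate that viable cells reduce to a luciferase substrate. After a 5 h incubation at 37 C/5% CO2, compounds were added and luminescence was measured repeatedly during 40 h of treatment.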

[5] = molecular target: Estrogen receptor (Homo sapiens) (UniProt P03372); test: qHTS assay to identify small molecule antagonists of the estrogen receptor alpha (ER-alpha) signaling pathway using the BG1 cell line in the presence of 0.1 nM 17-beta-estradiol (AID 1259244); note: nearly all actives have a fitted effect of over 50% in size; note: potency is the fitted concentration of half-maximal effect
In short: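 Cells: VM7Luc4E2, endogenous ER-alpha, 4x ERE-luc stable. Pre-culture 5 d, phenol red-free, charcoal-stripped FBS. Plated 24 h, compound + E2 0.1 nM final, 22 h 37C/5% CO2. Readout ONE-Glo luminescence.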

[6] = qHTS assay to identify small molecule phospholipidosis (PLD) inducers (AID 1259344; active = well fitted curve in the direction sought with a large enough effect; an effect the other way counts as inactive or inconclusive)
In short: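 HepG2 cells on collagen I, attached 4 h at 37 C, were co-treated with compound and LipidTOX Red dye for 24 h at 37 C, then fixed with paraformaldehyde plus Hoechst 33342 and imaged by high-content microscopy for phospholipid accumulation.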

[7] = qHTS assay to identify small molecule HDAC inhibitors (AID 1259364); note: nearly all actives have a fitted effect of over 45% in size; note: potency is the fitted concentration of half-maximal effect
In short: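 Luminescence from a cell-permeant luminogenic class I/II HDAC substrate reports endogenous deacetylase activity in intact HCT-116 cells treated with compounds for 2 h.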

[8] = qHTS RealTime-Glo MT Cell Viability Assay in HepG2 cells - 16 hour (AID 1224885); note: nearly all actives have a fitted effect of over 50% in size; note: potency is the fitted concentration of half-maximal effect
In short: (§3)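 Luminescence read-out: viable HepG2 cells reduce a prosubstrate to a NanoLuc substrate, giving a signal proportional to live cell number. Reads taken at 0, 8, 16, 24, 32 and 40 h of compound exposure at 37 C.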

[9] = A CellTox Green Cytotoxicity Assay to monitor cytotoxicity in HepG2 cells - 8 hour (AID 1224890); note: nearly all actives have a fitted effect of over 45% in size
In short: as §1

[10] = qHTS assay to identify small molecule antagonists of the estrogen receptor alpha (ER-alpha) signaling pathway using the BG1 cell line in the presence of 0.1 nM 17-beta-estradiol - cell viability counter screen (AID 1259241); note: nearly all actives have a fitted effect of over 40% in size; note: potency is the fitted concentration of half-maximal effect
In short: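 The cell line endogenously expresses full-length ER-alpha and carries four EREs driving luciferase. Cells are cultured 5 days hormone-free, treated 22 hr with compounds and 0.1 nM estradiol, then viability is read by fluorescence.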

[11] = qHTS assay to identify small molecule HDAC inhibitors - cell viability counter screen (AID 1259365)
In short: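 Viability readout: CellTiter-Glo luminescence. Wild-type HCT-116 cells, 2hr compound treatment following overnight attachment at 37 C.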

[12] = qHTS assay to identify small molecule agonists of the sonic hedgehog signaling (Shh) pathway - cell viability counter screen (AID 1259366); note: nearly all actives have a fitted effect of over 50% in size; note: potency is the fitted concentration of half-maximal effect
In short: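 Viability measured fluorometrically (CellTiter-Fluor, 1hr, 37C) in 3T3 Gli1-Luc reporter cells after 23hr compound exposure within a 24hr incubation at 37C/5% CO2.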

[13] = qHTS assay to identify small molecule antagonists of the sonic hedgehog signaling (Shh) pathway - cell viability counter screen (AID 1259367); note: nearly all actives have a fitted effect of over 55% in size; note: potency is the fitted concentration of half-maximal effect
In short: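 NIH/3T3-derived Gli1-Luc reporter cells (2,000 per well) rested 4 hr at 37 C, then received DMSO compounds plus conditioned medium. After 23 hr of treatment, CellTiter-Fluor was added for 1 hr at 37C and fluorescence read.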

[14] = qHTS assay to identify small molecule agonists of the sonic hedgehog signaling (Shh) pathway (AID 1259368; calls by dose curve;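 note: NIH/3T3-derived 3T3Gli1-Luc cells carrying a stable Gli1-driven firefly luciferase reporter; series mostly up to about 92 µM; nearly all actives have a fitted effect of over 15% in size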)
In short: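 3T3Gli1-Luc (NIH/3T3 clone, stable Gli1-Luc); 4 hr pre-incubation, then cpd in DMSO 24 hr, 37 C/5% CO2; luciferase reagent 30 min RT; luminescence.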

[15] = A CellTox Green Cytotoxicity Assay to monitor cytotoxicity in HEK293 cells - 16 hour (AID 1224888); note: nearly all actives have a fitted effect of over 35% in size; note: potency is the fitted concentration of half-maximal effect
In short: as §2

[16] = qHTS assay to identify small molecule antagonists of the androgen receptor (AR) signaling pathway using the MDA cell line in the presence of 0.5 nM R1881 - cell viability counter screen (AID 1259242); note: nearly all actives have a fitted effect of over 45% in size; note: potency is the fitted concentration of half-maximal effect
In short: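 Counter screen for cytotoxicity run in the same wells as the AR antagonist reporter screen: MDA-kb2 cells were treated 16 hr with test compounds and 0.5 nM R1881, then live-cell protease activity was measured by fluorescence.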

[17] = qHTS assay to identify small molecule antagonists of the sonic hedgehog signaling (Shh) pathway (AID 1259369; calls by dose curve; note: nearly all actives have a fitted effect of over 45% in size; note: potency is the fitted concentration of half-maximal effect)
In short: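 3T3Gli1-Luc, conditioned-medium-stimulated, 24hr cpd, 37C/5% CO2; Gli1-driven firefly Luc luminescence after 30min RT with luciferase reagent. Cells plated 4hr before cpd.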

[18] = qHTS RealTime-Glo MT Cell Viability Assay in HepG2 cells - 0 hour (AID 1224889); note: nearly all actives have a fitted effect of over 50% in size
In short: as §3

[19] = A CellTox Green Cytotoxicity Assay to monitor cytotoxicity in HepG2 cells - 32 hour (AID 1224883); note: nearly all actives have a fitted effect of over 50% in size; note: potency is the fitted concentration of half-maximal effect
In short: as §1

[20] = molecular target: Androgen receptor (Homo sapiens) (UniProt P10275); test: qHTS assay to identify small molecule antagonists of the androgen receptor (AR) signaling pathway using the MDA cell line in the presence of 0.5 nM R1881 (AID 1259243); note: nearly all actives have a fitted effect of over 50% in size; note: potency is the fitted concentration of half-maximal effect
In short: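 Luciferase luminescence is the read-out: compounds are tested for suppressing 0.5 nM R1881-driven MMTV reporter activity in MDA-kb2 cells after 16 hr at 37C.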

Estrogen receptor (Homo sapiens), sequence (P03372 whole entry, looked up): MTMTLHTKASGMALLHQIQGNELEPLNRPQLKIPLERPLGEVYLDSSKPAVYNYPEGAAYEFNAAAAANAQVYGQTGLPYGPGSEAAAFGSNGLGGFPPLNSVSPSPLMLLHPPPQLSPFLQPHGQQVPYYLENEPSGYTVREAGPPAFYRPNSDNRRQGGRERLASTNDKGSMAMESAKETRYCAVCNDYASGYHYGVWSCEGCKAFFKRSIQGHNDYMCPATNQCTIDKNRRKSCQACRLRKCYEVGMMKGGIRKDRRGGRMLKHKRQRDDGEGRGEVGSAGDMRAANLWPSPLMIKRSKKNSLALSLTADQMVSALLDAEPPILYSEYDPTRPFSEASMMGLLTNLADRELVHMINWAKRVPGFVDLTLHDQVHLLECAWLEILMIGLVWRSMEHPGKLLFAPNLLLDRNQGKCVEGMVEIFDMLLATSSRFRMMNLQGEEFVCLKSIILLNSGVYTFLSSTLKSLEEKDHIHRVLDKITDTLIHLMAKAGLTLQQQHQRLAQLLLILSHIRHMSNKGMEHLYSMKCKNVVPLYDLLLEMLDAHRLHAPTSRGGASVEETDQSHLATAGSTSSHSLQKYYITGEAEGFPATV
Androgen receptor (Homo sapiens), sequence (P10275 whole entry, looked up): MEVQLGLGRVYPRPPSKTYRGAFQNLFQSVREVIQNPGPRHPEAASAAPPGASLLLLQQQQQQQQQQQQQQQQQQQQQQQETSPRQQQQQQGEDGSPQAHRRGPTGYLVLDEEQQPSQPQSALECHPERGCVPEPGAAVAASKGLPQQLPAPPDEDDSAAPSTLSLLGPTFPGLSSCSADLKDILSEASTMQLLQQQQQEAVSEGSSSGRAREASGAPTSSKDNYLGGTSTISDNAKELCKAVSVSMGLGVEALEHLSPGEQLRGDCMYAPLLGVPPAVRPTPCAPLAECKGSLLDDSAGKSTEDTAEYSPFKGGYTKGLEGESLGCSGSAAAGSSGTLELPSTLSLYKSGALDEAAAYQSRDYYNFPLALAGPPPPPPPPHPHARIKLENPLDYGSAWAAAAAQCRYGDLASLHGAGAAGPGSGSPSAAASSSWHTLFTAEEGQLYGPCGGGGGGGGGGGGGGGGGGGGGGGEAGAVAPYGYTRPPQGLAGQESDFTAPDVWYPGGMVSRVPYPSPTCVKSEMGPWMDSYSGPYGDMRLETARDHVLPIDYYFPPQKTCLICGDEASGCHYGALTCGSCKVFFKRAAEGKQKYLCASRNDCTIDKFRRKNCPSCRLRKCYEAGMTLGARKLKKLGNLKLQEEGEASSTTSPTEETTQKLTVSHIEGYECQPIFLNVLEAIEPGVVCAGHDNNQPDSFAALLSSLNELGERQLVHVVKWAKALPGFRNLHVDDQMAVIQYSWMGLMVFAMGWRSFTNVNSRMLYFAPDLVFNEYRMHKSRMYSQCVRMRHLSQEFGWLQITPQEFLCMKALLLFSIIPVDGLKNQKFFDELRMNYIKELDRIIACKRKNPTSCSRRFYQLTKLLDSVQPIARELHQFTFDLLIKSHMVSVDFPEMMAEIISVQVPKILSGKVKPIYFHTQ

| Structure (SMILES) | Potency [1] | Potency [2] | Potency [3] | Potency [4] | Potency [5] | Potency [6] | Potency [7] | Potency [8] | Potency [9] | Potency [10] | Potency [11] | Potency [12] | Potency [13] | Potency [14] | Potency [15] | Potency [16] | Potency [17] | Potency [18] | Potency [19] | Potency [20] |
| --- | --- | --- | --- | --- | --- | --- | --- | --- | --- | --- | --- | --- | --- | --- | --- | --- | --- | --- | --- | --- |
| CC(C)(C)CC(C)(C)c1ccc(O)c(Cc2ccc(Cl)cc2Cl)c1 | inactive | inactive | 23.9 µM (active) | 23.9 µM (active) | 33.5 µM (active) | inactive | inactive | – | – | – | – | – | – | – | – | – | – | – | – | – |
| Cc1cc2c(cc1C(F)(F)F)N(C(=O)Nc1ccc(Oc3cccnc3C)nc1)CC2 | inactive | inactive | – | inactive | 31.1 µM (active) | – | inactive | inactive | inactive | inactive | inactive | inactive | inactive | inactive | – | – | – | – | – | – |
| Clc1ccc2cc3ccccc3cc2c1 | inactive | inactive | – | – | inactive | – | 54.4 µM (active) | inactive | inactive | inactive | inactive | inactive | inactive | inactive | inactive | inactive | inactive | – | – | – |
| CC(C)OC(=O)c1cc2c(OCC(O)CNC(C)(C)C)cccc2[nH]1 (configuration not stated) | inactive | – | 9.52 µM (active) | 9.52 µM (active) | – | – | inactive | inactive | inactive | inactive | inactive | – | inactive | inactive | – | inactive | 2.66 µM (active) | inactive | – | – |
| CCCC(C)c1ccccc1O (configuration not stated) | inactive | inactive | – | inactive | inactive | – | inactive | inactive | – | inactive | inactive | – | – | inactive | – | inactive | – | inactive | – | – |
| O=C(Nc1cccc(Cl)c1)OCC#CCCl | inactive | inactive | – | 43.6 µM (active) | – | – | inactive | 43.6 µM (active) | inactive | 61.1 µM (active) | inactive | 27.3 µM (active) | 24.3 µM (active) | inactive | inactive | 61.1 µM (active) | 5.45 µM (active) | inactive | – | – |
| CN1CCN(CCC(=O)N2c3ccccc3Sc3ccc(C(F)(F)F)cc32)CC1 | – | inactive | – | – | inactive | – | inactive | – | – | inactive | inactive | – | – | inactive | inactive | – | 3.35 µM (active) | – | 19 µM (active) | – |
| O=c1[nH]sc2cc(Cl)ccc12 | inactive | inactive | – | inactive | inactive | – | inactive | – | – | inactive | inactive | – | inactive | inactive | – | inactive | – | inactive | – | – |
| COc1ccc(-c2ccc3cc(C(=O)O)ccc3c2)cc1C12CC3CC(CC(C3)C1)C2 | – | inactive | 4.77 µM (active) | inactive | – | inactive | inactive | – | – | inactive | inactive | – | inactive | inactive | inactive | – | inactive | – | 21.3 µM (active) | – |
| CCCC/C=C/CCCCO | inactive | inactive | – | inactive | inactive | – | inactive | inactive | inactive | inactive | – | inactive | inactive | inactive | – | inactive | inactive | inactive | – | – |
| CCCCC(CC)COP(=O)(O)OCC(CC)CCCC (configuration not stated) | inactive | inactive | – | inactive | inactive | – | inactive | inactive | inactive | inactive | inactive | – | inactive | – | 38.9 µM (active) | inactive | inactive | inactive | – | – |
| CC(C)(C)C1CCC(CC2=C(O)c3ccccc3C(=O)C2=O)CC1 (configuration not stated) | inactive | inactive | – | – | 21.1 µM (active) | – | inactive | inactive | inactive | 29.8 µM (active) | inactive | inactive | inactive | inactive | inactive | – | – | inactive | – | – |
| O=C(c1ccc(F)cc1)C1CCN(CCn2c(=O)[nH]c3ccccc3c2=O)CC1 | – | inactive | – | 9.52 µM (active) | inactive | inactive | inactive | inactive | – | inactive | – | inactive | inactive | inactive | inactive | inactive | inactive | inactive | inactive | inactive |
| Oc1ccc(N=Nc2ccccc2)cc1 | inactive | – | – | 19.8 µM (active) | inactive | – | 2.77 µM (active) | – | inactive | inactive | inactive | 27.7 µM (active) | – | inactive | – | – | 43.8 µM (active) | – | – | 31 µM (active) |

Reference: PubChem BioAssay (Tox21)
